Assay outcomes as filed in PubChem BioAssay.
This is a sample that favours compounds with a hit; in the whole collection about 2.3% have one here.
TMEM16A inh = mouse TMEM16A channel inhibition, primary screen; normalized B-score (activity score, 25-100; higher = stronger inhibition) at 10 µM; 310,000 tested, 1.2% active; HEK293 TMEM16A/YFP iodide influx fluorescence, ionomycin;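 active = ratio plate-corrected score three or more library SD toward inhibition, starting fluorescence score within five deviations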;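 note: score derived from kinetic fluorescence span divided by baseline fluorescence per well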
TMEM16A act = activates or potentiates the mouse TMEM16A chloride channel; Q8BHY3; HEK293 TMEM16A/YFP-H148Q/I152L, iodide quench fluorescence; stronger effect = lower value; B-score at 10 µM; 340,000 tested, 0.3% active; AID 623877;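 active = fluorescence-ratio B-score plate-corrected deviation score at least 3 library SD below zero, with starting fluorescence score within 5 deviations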;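 note: channel opened by trigger with iodide after compound preincubation; score built on the fluorescence ratio of max minus min over baseline; more negative score means more quench and so TMEM16A activation or potentiation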
CHT allo act = allosteric activators of human choline transporter CHT; 310,000 tested, 0.49% active; B-score at 10 µM; AID 488977; CHT-expressing cells, membrane potential dye, choline EC20; stronger effect = higher value; LV-AA mutant CHT in HEK293 cells;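 active = initial fluorescence not abnormally high and integrated response B-score, plate-corrected, over 3 SD above library mean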
Target sequence (Q9GZV3 whole entry, looked up): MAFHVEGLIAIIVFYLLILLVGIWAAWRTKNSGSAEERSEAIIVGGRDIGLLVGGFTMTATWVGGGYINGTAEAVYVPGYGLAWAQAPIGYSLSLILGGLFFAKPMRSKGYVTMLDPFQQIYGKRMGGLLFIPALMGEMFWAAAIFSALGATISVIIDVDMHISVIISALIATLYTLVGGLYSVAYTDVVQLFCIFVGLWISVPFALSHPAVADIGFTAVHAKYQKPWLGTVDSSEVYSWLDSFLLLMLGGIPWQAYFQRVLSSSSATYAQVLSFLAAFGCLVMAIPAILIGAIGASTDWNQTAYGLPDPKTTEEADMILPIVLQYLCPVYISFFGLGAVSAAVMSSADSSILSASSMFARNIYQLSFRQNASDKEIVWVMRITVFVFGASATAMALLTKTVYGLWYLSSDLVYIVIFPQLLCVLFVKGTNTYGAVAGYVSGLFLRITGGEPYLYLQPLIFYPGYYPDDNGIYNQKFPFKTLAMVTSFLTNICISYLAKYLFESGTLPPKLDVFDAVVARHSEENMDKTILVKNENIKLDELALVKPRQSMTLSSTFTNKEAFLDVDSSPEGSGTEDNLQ
CHT block = inhibitors of human choline transporter CHT. Q9GZV3. CHT-expressing cells, membrane potential dye, choline response; stronger effect = lower value. B-score at 10 µM. 310,000 tested, 0.86% active. AID 488975;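 active = B-score over 3 SD under the library average, and starting fluorescence ratio not unusually high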;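 note: choline stimulus applied at its EC90 after an EC20 pre-addition; B-score computed on integrated fluorescence ratio after choline addition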
Starred values were filed as active, the others as inactive; i = inactive; · = no result shown.

SMILES	TMEM16A inh	TMEM16A act	CHT allo act	CHT block
O=C(CSc1nnnn1C1CC2CCC1C2)Nc1ccnc2ccccc12 (centres undefined)	100*	i	i	i
O=C(Nc1nc2ccccc2[nH]1)C1CCCO1 (centres undefined)	i	i	i	i
Cc1ccc(S(=O)(=O)N2[C@@H](c3ccccc3)C(C(=O)O)=CC[C@H]2c2ccc(Cl)cc2)cc1	i	i	i	i
CCC1CCCCN1CCCNC(=O)c1ccc2c(c1)N(Cc1c(F)cccc1Cl)C(=O)CS2 (centres undefined)	i	i	i	-5.4*
CC(=O)NC1=NC(=O)/C(=C/c2cc(C)n(-c3cccc(C(=O)O)c3)c2C)S1	·	-6.4*	·	·
COc1ccccc1C(=O)Nc1ccc(C(=O)O)cc1	i	i	i	i
COc1ccc(NC(=O)c2cc(-c3ccccc3O)n[nH]2)cc1Cl	i	i	i	i
N#C/C(=C\c1cccs1)Sc1nc2ccccc2s1	i	-20*	i	i
c1ccc(-c2cncnc2)cc1	·	i	·	·
CCCCc1ccc(NC=C2C(=O)OC3(CCCCC3)OC2=O)cc1	i	-19*	i	i
CCN(CC)CCN(C(=O)C1=COCCO1)c1nc2cc(C)cc(C)c2s1	i	i	i	-6*
COc1ccc(C(=O)CCC(=O)N2CCN(c3cc(C)ccc3C)CC2)cc1	i	-5.8*	i	i
CCN(Cc1ccncc1)C(=O)c1cc(COc2ccc(F)cc2F)on1	i	i	i	i
NCCc1nnc(SCc2ccc(F)cc2)o1	i	i	i	i
COc1cc2c(cc1OC)CN(C(=O)COc1ccccc1[N+](=O)[O-])CC2	100*	i	i	i
CCC(C)(C)c1ccc(OCCCC[n+]2cccc(C)c2C)c(C(C)(C)CC)c1	100*	i	i	i
C=CCOc1ccc(C2C(C(=O)c3ccco3)=C(O)C(=O)N2c2nnc(C)s2)cc1 (centres undefined)	i	-8.9*	i	i
CCSc1nnc(COc2ccccc2)n1CC	i	i	i	i
Cc1ccc(OCC(=O)Nc2ccncc2)cc1	i	i	i	i
C/C(=N\NC(=O)c1ccc(COc2ccccc2)cc1)c1ccncc1	i	i	i	i
O=C(CCNS(=O)(=O)c1cccc(C(F)(F)F)c1)NC1CC1	·	i	·	·
C#CCOCCOCCOCCNc1nc(N2CCN(C(=O)CCCCCCCCCCNC(=O)[C@H]([C@@H](C)CC)n3cc(CCCCN=C(N)N)nn3)CC2)nc(N2CCN(C(=O)CCCCCCCCCCNC(=O)[C@H](CCCN=C(N)N)n3cc(C[C@@H](C)CC)nn3)CC2)n1	25*	·	i	i
CCOC(=O)C1CCN(S(=O)(=O)c2ccc3c(c2)CC(C)N3C(=O)C2CCC2)CC1 (centres undefined)	25*	i	i	i
CCN(CCn1cccn1)Cc1cn[nH]c1-c1cccc2ccccc12	i	-6.2*	i	i
Cc1ccc(C(=O)NNC(=S)NC(=O)c2ccccc2)cc1	100*	i	i	i
SMILES	TMEM16A inh	TMEM16A act	CHT allo act	CHT block
CC(=O)Nc1ccc(-c2sc(Nc3cccc4ccccc34)n[n+]2-c2ccccc2)cc1	i	-12*	i	i
CC(NCc1ccc(S(N)(=O)=O)cc1)C(=O)Nc1ccc([N+](=O)[O-])cc1Cl (centres undefined)	i	-24*	i	i
CCCCNC(=O)c1cn(CC)c2ccc(S(=O)(=O)N3CCCC3)cc2c1=O	i	i	i	i
O=C(CSc1nncn1-c1ccccc1)Nc1cc(Cl)cc(Cl)c1	25*	i	i	i
O=C(Cn1nc(-c2ccccc2)ccc1=O)NCc1ccc2c(c1)OCO2	i	i	i	i
CC(C)N(CCCNC(=O)C1CCN(S(=O)(=O)N2CCOCC2)CC1)Cc1ccccc1	i	i	i	i
C#CCOCCOCCOCCNc1nc(N2CCN(C(=O)CCCCCCCCCCNC(=O)Cn3cc(C[C@@H](C)O)nn3)CC2)nc(N2CCN(C(=O)CCCCCCCCCCNC(=O)[C@H](CCCN=C(N)N)n3cc(C[C@@H](C)CC)nn3)CC2)n1	i	-26*	i	i
Clc1ccc2[nH]c(-c3ccccc3)cc2c1	25*	i	i	i
CC[n+]1c(/C=C/Nc2ccccc2)oc2ccc(OC)cc21	i	i	i	i
CC(C)(C)OC(=O)NCCCCCc1cn([C@@H](CO)C(=O)NCCCCCCCCCCC(=O)N2CCN(C(=O)OC(C)(C)C)CC2)nn1	100*	i	i	i
CCOC(=O)N1CCN(C(=O)c2ccc(Cn3c(=S)[nH]c4ccc(Br)cc4c3=O)cc2)CC1	100*	i	i	i
Cc1cn([C@@H](CCCCNC(=O)OC(C)(C)C)C(=O)NCCCCCCCCCCC(=O)N2CCN(C(=O)OC(C)(C)C)CC2)nn1	i	i	i	-5.8*
COc1ccc(CNS(=O)(=O)c2ccc3c(c2)N(C)CCO3)cc1	i	i	i	i
Cc1cccc(N2CCN(Cc3cc(=O)n4ccsc4n3)CC2)c1C	i	-14*	i	i
O=C(Cn1nnc(-c2ccc(Cl)cc2)n1)NCC1CCCCC1	i	i	i	i
CCn1c(=O)c(C(=O)NNS(=O)(=O)c2ccc(NC(=O)OC)cc2)c(O)c2ccccc21	i	i	i	i
CC(CCc1ccccc1)NC(=O)COC(=O)c1cc(NS(=O)(=O)c2ccc(Cl)c([N+](=O)[O-])c2)ccc1O (centres undefined)	100*	i	i	i
C=C1CCN(c2ccc(C(=O)NCc3ccccc3)cc2[N+](=O)[O-])CC1	i	i	i	i
CC1CCN(CCCNC(=O)c2cn(C)c3ccc(S(=O)(=O)N4CCCC4)cc3c2=O)CC1	i	i	6.8*	i
Cc1ccc(-c2nn(-c3ccccc3)cc2C(=O)N2CCN(C3CCS(=O)(=O)C3)CC2)cc1 (centres undefined)	·	i	·	·
Nc1nonc1NC(=O)NN=C1CCCCC1	i	i	i	i
O=C(NC(=S)Nc1ccccc1N1CCCC1)c1ccco1	i	-6.9*	i	i
Cc1cc(NC(=O)C(C)Oc2ccc(Cl)cc2Cl)n(-c2ccccc2)n1 (centres undefined)	i	i	i	i
CC(=O)n1cc(-c2ccncc2)c2ccccc21	i	i	6.5*	i
COc1ccccc1NC(=O)CSc1nnnn1-c1ccc2c(c1)OCO2	i	-7.5*	i	i
O=C(COC(=O)C1CC(O)CN1S(=O)(=O)c1ccc(Cl)cc1)c1ccccc1 (centres undefined)	i	i	i	i
CN1CCc2c(sc3c2C(=O)NC(c2cccs2)N3)C1 (centres undefined)	i	i	i	i
C#CCOCCOCCOCCNc1nc(N2CCN(C(=O)CCCCCCCCCCNC(=O)[C@H](CO)n3cc(CCCCCN)nn3)CC2)nc(N2CCN(C(=O)CCCCCCCCCCNC(=O)[C@H](CCCN=C(N)N)n3cc(C[C@@H](C)CC)nn3)CC2)n1	100*	·	i	i
